Among the data in PubChem BioAssay (NCI) are growth values, retold here.

Compounds without any hit were thinned out: in the full panel of roughly 83,000, 20% have a hit.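 Results are percent growth after 48 hours of single-concentration exposure. 100 means growth as in untreated cells, lower positive values show inhibition; negative values down to -100 show cell death.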 A number with no mark means an inactive call. Calls of active or inactive are those of the source. The calls were made as follows: active = growth percent below 10; inactive = the rest.

The test system of the first experiment is HCT-116 colon. The experiment in a line: NCI-60 one-dose screen, 48 h (100 = growth as untreated, 0 = no growth, -100 = all killed). The following applies: 10 µM unless noted.
In the case of `CC(=O)Nc1nc(C(=O)N2N=C(C)/C(=C/c3cccs3)C2=O)cs1`, the growth is 100%.
Regarding `C=C1C(=O)O[C@H]2[C@H]1CC/C(COC(=O)NCCc1ccc(Br)cc1)=C\CC[C@@]1(C)O[C@@H]21`, the growth was -72.1% (active).
As to `CCCCCCCCCCCCNC(=S)N/N=C/c1ccc(Cl)c(Cl)c1`, the growth was 102%.
For `CCCCCCCCCCCCCCCCC(Br)C(=O)O` (stereo unspecified), the growth was 105%.
As to `CCN(Cc1ccc(CN(CC)C(=O)C(Cl)(Cl)Cl)cc1)C(=O)C(Cl)(Cl)Cl`, the growth was 56.4%.
`CS(=O)(=O)N(c1cc(-c2ccc3ncnc(Nc4cccc(Cl)c4)c3c2)cnc1Cl)S(C)(=O)=O`: the growth is 12.1%.
`COc1cc(C(=O)/C=C/c2cc(C(=O)c3cc(OC)c(OC)c(OC)c3)ccc2OC)ccc1N`: the growth is -73.8% (active).
Take `CCCCCCCCCCC/C=C\C[C@H](O)C/C=C1/C(=O)C=C[C@@H]1C/C=C\CCCC(=O)OC`: the growth is -32% (active).
As to `O=S(=O)(NCCCNc1cc(-c2cn(-c3ccccc3)nc2-c2cccc(O)c2)ccn1)c1ccc(Cl)cc1`, the growth was 15%.
Still for that read-out and setting: to `CC(=O)/C=C/c1cc2cc(Cl)ccc2[nH]c1=O` belongs 48.1%; to `CC(=O)Nc1nc(C(=O)N2N=C(C)/C(=C/c3ccccc3)C2=O)cs1`, 98.3%.
As to `COC(=O)CCCCN=Cc1c(O)c(O)c(C(C)C)c2cc(C)c(-c3c(C)cc4c(C(C)C)c(O)c(O)c(C=NCCCCC(=O)OC)c4c3O)c(O)c12`, the growth was 14.9%.
For the compound `COc1cccc(C2CC(=O)Nc3c2c(C)nn3-c2nc3ccccc3[nH]2)c1OC` (stereo unspecified), the growth was 36.2%.
Turning to `O=c1[nH]c(-c2cn(-c3ccc(Cl)cc3)nn2)nc2ccccc12`, the growth was 52%.
As for `Cc1ccc(OCCn2c(C)nn(-c3ccc(Cl)cc3)c2=O)cc1`, the growth was 95.5%.
For the compound `O=C(COc1ccccc1)N1N=C(c2ccc(Cl)cc2)CC1c1c[nH]c2ccccc12` (stereo unspecified), the growth is 68.5%.
Turning to `COc1cc(OC)cc(-c2n[nH]nc2-c2ccc3c(c2)OCO3)c1`, the growth is 15.7%.
Regarding `COC(=O)CC/C(C)=N\Nc1ccc([N+](=O)[O-])cc1`, the growth was 54.1%.
Turning to `O=C(O)C(=Cc1c2ccccc2cc2ccccc12)C(=O)O`, the growth was 97.7%.
As to `Clc1ccc(/C=C/c2nc(N3CCOCC3)c3nc(Cl)c(Cl)cc3n2)cc1`, the growth was 83.7%.
Regarding `COc1cc(OC)c(C(=O)/C=C/c2cccc(C#N)c2)c(OC)c1`, the growth was 2.91% (active).
As for `CCCC(C(=O)OCC)C(C)OC(=O)OCC` (stereo unspecified), the growth is 103%.
As for `CCN(CC)CCSc1c2ccc(Cl)cc2nc2ccc(OC)cc12`, the growth was 50.3%.
On the same count and under the same terms, as for `Cc1nn(-c2ccc(Cl)cc2)c(=O)n1CCOc1ccccc1Cl`, the figure is 74%.
As to `COc1ccc(S(=O)(=O)N2CCN(c3cc4c(cc3F)c(=O)c(C(=O)O)cn4C3CC3)CC2)c(OC)c1`, the growth is 102%.
Regarding `CCOC(=O)C1=C(C)NC(=O)NC1c1ccc(OCC(=O)N/N=C/c2ccc(Cl)cc2)cc1` (stereo unspecified), the growth was 94.2%.
On to `CCOC(=O)c1cc(/C(=N\O)c2cc(OC)c(OC)c(OC)c2)n2c(C)cccc12`, for which the growth was 27.2%.
The same measure, in the same setting: as for `C=CCOc1cccc(/C=C/C(=O)c2sc(Nc3cccnc3)nc2C)c1`, the figure is 20.3%; as for `CN1CCN(c2ccc3cc(-c4nc5ccccc5[nH]4)c(=O)oc3c2)CC1`, 81.9%; as for `O=C(/C=C/CN1CCOCC1)Nc1cc2c(Nc3cccc(Cl)c3F)ncnc2cc1OCCOC(F)F`, 82.9%.
For the compound `O=Nc1c(-c2c(O)[nH]c3ccc([N+](=O)[O-])cc23)[nH]c2ccc(O)cc12`, the growth is 2.29% (active).
Regarding `COC(=O)c1ccc(C)cc1`, the growth was 101%.
As to `COc1ccc(/C=C/c2nc(N3CCOCC3)c3cc(F)c(F)cc3n2)cc1OC`, the growth is 38.7%.
Same read-out and setting: to `Cc1ccc2c(c1)ncn2-c1ncnc2c1CC(C)c1ccccc1N2C` (stereo unspecified) belongs 10.1%; to `COc1ccc(S(=O)(=O)NCCNc2nccc(-c3c(-c4ccccc4)nc4sccn34)n2)cc1`, 9.81% (active).
In the case of `CCCCC[C@@H]1Cc2cc(O)c(C(=O)O)c3c2[C@H](C[C@@]2(CCCO2)O3)O1`, the growth is 100%.
On to `O=C(Nc1ccc(Br)c(Cl)c1)c1cc(F)ccc1O`, for which the growth is -21.8% (active).
The same measure, in the same setting: to `Cc1ccc2nc(-c3c(N)n[nH]c3CCCO)[nH]c(=O)c2c1` belongs 109%.

The subject of the next experiment is HCC-2998 colon. Described as above. The conditions noted are these: 10 µM unless noted.
Take `CC(=O)Nc1nc(C(=O)N2N=C(C)/C(=C/c3cccs3)C2=O)cs1`: the growth was 108%.
As to `C=C1C(=O)O[C@H]2[C@H]1CC/C(COC(=O)NCCc1ccc(Br)cc1)=C\CC[C@@]1(C)O[C@@H]21`, the growth was 71.1%.
As to `CCCCCCCCCCCCNC(=S)N/N=C/c1ccc(Cl)c(Cl)c1`, the growth was 106%.
Regarding `CCCCCCCCCCCCCCCCC(Br)C(=O)O` (stereo unspecified), the growth is 102%.
Turning to `CCN(Cc1ccc(CN(CC)C(=O)C(Cl)(Cl)Cl)cc1)C(=O)C(Cl)(Cl)Cl`, the growth is 92.4%.
Turning to `CS(=O)(=O)N(c1cc(-c2ccc3ncnc(Nc4cccc(Cl)c4)c3c2)cnc1Cl)S(C)(=O)=O`, the growth was 23.9%.
In the case of `COc1cc(C(=O)/C=C/c2cc(C(=O)c3cc(OC)c(OC)c(OC)c3)ccc2OC)ccc1N`, the growth was -80% (active).
As for `CCCCCCCCCCC/C=C\C[C@H](O)C/C=C1/C(=O)C=C[C@@H]1C/C=C\CCCC(=O)OC`, the growth is -46.5% (active).
In the case of `O=S(=O)(NCCCNc1cc(-c2cn(-c3ccccc3)nc2-c2cccc(O)c2)ccn1)c1ccc(Cl)cc1`, the growth was -44.9% (active).
As to `CC(=O)/C=C/c1cc2cc(Cl)ccc2[nH]c1=O`, the growth is 95.2%.
For `CC(=O)Nc1nc(C(=O)N2N=C(C)/C(=C/c3ccccc3)C2=O)cs1`, the growth is 104%.
Regarding `COC(=O)CCCCN=Cc1c(O)c(O)c(C(C)C)c2cc(C)c(-c3c(C)cc4c(C(C)C)c(O)c(O)c(C=NCCCCC(=O)OC)c4c3O)c(O)c12`, the growth was 29.7%.
On to `COc1cccc(C2CC(=O)Nc3c2c(C)nn3-c2nc3ccccc3[nH]2)c1OC` (stereo unspecified), for which the growth was 120%.
Regarding `O=c1[nH]c(-c2cn(-c3ccc(Cl)cc3)nn2)nc2ccccc12`, the growth was 90%.
With `Cc1ccc(OCCn2c(C)nn(-c3ccc(Cl)cc3)c2=O)cc1`, the growth is 111%.
For the compound `O=C(COc1ccccc1)N1N=C(c2ccc(Cl)cc2)CC1c1c[nH]c2ccccc12` (stereo unspecified), the growth was 103%.
`COc1cc(OC)cc(-c2n[nH]nc2-c2ccc3c(c2)OCO3)c1`: the growth is 31.9%.
In the case of `COC(=O)CC/C(C)=N\Nc1ccc([N+](=O)[O-])cc1`, the growth is 66.1%.
Turning to `O=C(O)C(=Cc1c2ccccc2cc2ccccc12)C(=O)O`, the growth is 100%.
The same measure, in the same setting: as for `Clc1ccc(/C=C/c2nc(N3CCOCC3)c3nc(Cl)c(Cl)cc3n2)cc1`, the figure is 94.4%.
Consider `COc1cc(OC)c(C(=O)/C=C/c2cccc(C#N)c2)c(OC)c1`, for which the growth is 14.4%.
Consider `CCCC(C(=O)OCC)C(C)OC(=O)OCC` (stereo unspecified), for which the growth is 103%.
As to `CCN(CC)CCSc1c2ccc(Cl)cc2nc2ccc(OC)cc12`, the growth was 97.3%.
Consider `Cc1nn(-c2ccc(Cl)cc2)c(=O)n1CCOc1ccccc1Cl`, for which the growth was 106%.
Turning to `COc1ccc(S(=O)(=O)N2CCN(c3cc4c(cc3F)c(=O)c(C(=O)O)cn4C3CC3)CC2)c(OC)c1`, the growth was 118%.
On to `CCOC(=O)C1=C(C)NC(=O)NC1c1ccc(OCC(=O)N/N=C/c2ccc(Cl)cc2)cc1` (stereo unspecified), for which the growth is 97.5%.
For `CCOC(=O)c1cc(/C(=N\O)c2cc(OC)c(OC)c(OC)c2)n2c(C)cccc12`, the growth was 70.8%.
As for `C=CCOc1cccc(/C=C/C(=O)c2sc(Nc3cccnc3)nc2C)c1`, the growth is 86.5%.
On to `CN1CCN(c2ccc3cc(-c4nc5ccccc5[nH]4)c(=O)oc3c2)CC1`, for which the growth was 114%.
The same measure, in the same setting: as for `O=C(/C=C/CN1CCOCC1)Nc1cc2c(Nc3cccc(Cl)c3F)ncnc2cc1OCCOC(F)F`, the figure is 86.2%; as for `O=Nc1c(-c2c(O)[nH]c3ccc([N+](=O)[O-])cc23)[nH]c2ccc(O)cc12`, 8.93% (active).
With `COC(=O)c1ccc(C)cc1`, the growth is 109%.
With `COc1ccc(/C=C/c2nc(N3CCOCC3)c3cc(F)c(F)cc3n2)cc1OC`, the growth was 38.2%.
On the same count and under the same terms, as for `Cc1ccc2c(c1)ncn2-c1ncnc2c1CC(C)c1ccccc1N2C` (stereo unspecified), the figure is 26.8%.
On to `COc1ccc(S(=O)(=O)NCCNc2nccc(-c3c(-c4ccccc4)nc4sccn34)n2)cc1`, for which the growth is 60.7%.
With `CCCCC[C@@H]1Cc2cc(O)c(C(=O)O)c3c2[C@H](C[C@@]2(CCCO2)O3)O1`, the growth is 95.9%.
For the compound `O=C(Nc1ccc(Br)c(Cl)c1)c1cc(F)ccc1O`, the growth is 14.7%.
On the same count and under the same terms, as for `Cc1ccc2nc(-c3c(N)n[nH]c3CCCO)[nH]c(=O)c2c1`, the figure is 111%.
